The panel holds about 79,000 compounds, 15% with a hit somewhere; the sample as a whole holds those more often. Values without a mark were called inactive. The source made the active and inactive calls. Cut-off read from the data, not from the text of the source: active = growth inhibition above about 70%; inactive = the rest.

A short description of test [1]: NCI Yeast Anticancer Drug Screen. Data for the rad50 strain (AID 155).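 Note: 0% = growth of vehicle-only cultures of the same strain.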 To be noted: S. cerevisiae rad50 strain growth inhibition; at 50.0 µM; stronger effect = higher value. The method in brief: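 Relative growth inhibition (compound vs vehicle) was measured in yeast with a defined repair-gene alteration.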
The nature of test [2]: NCI Yeast Anticancer Drug Screen. Data for the mec2-1 strain (AID 157). To be noted: S. cerevisiae mec2-1 strain, at 50.0 µM, stronger effect = higher value. The method in brief: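 Compounds were applied to mec2-1 yeast cells. Their growth was then compared with that of vehicle-treated cultures to give growth inhibition.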
Test [3] in a line: NCI Yeast Anticancer Drug Screen. Data for the sgs1 mgt1 strain (AID 161).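 Note: 0% = growth of cultures given vehicle only.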 To be noted: S. cerevisiae sgs1 mgt1 strain, at 50.0 µM, stronger effect = higher value. The method in brief:
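This yeast growth screen uses a strain with defined DNA-repair lesions; compound-treated growth is compared with vehicle-treated growth.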

Test [4] is described as follows: NCI Yeast Anticancer Drug Screen. Data for the cln2 rad14 strain (AID 165).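 Note: 0% = growth equal to vehicle treated cultures.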 To be noted: S. cerevisiae cln2 rad14 strain, at 50.0 µM, stronger effect = higher value. The method in brief: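 Strain: cln2 rad14 yeast, altered in cell cycle control and DNA damage repair. Read-out: growth inhibition vs vehicle.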
The nature of test [5]: NCI Yeast Anticancer Drug Screen. Data for the bub3 strain (AID 167). To be noted: S. cerevisiae bub3 mutant strain, at 50.0 µM, stronger effect = higher value. The procedure, abridged:
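Screening used yeast with an engineered genetic alteration affecting cell cycle control. Compound-exposed cultures were compared with vehicle cultures, and reduced growth was taken as inhibition.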

The nature of test [6]: NCI Yeast Anticancer Drug Screen. Data for the mlh1 rad18 strain (AID 175). The settings on record: S. cerevisiae mlh1 rad18 strain growth inhibition; at 50.0 µM; stronger effect = higher value. The method in brief:
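A repair-deficient yeast strain is exposed to test compound, and growth is scored relative to vehicle-treated controls.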

With `C1NCC2CNCC1O2`, the growth inhibition was 3.2% in test [1]; -12.4% in test [2]; -7.95% in test [3]; 6.35% in test [4]; 7.9% in test [5]; -3.15% in test [6].

Turning to `Cc1ccc(P(=S)(c2ccccc2)c2ccccc2)c2ccccc12`, the growth inhibition in test [1] was 9.9%; in test [2] it was 0.45%; in test [3], -1.5%; in test [4], 10.6%; in test [5], 20%; in test [6] it was -4.25%.

With `CCN1C(=O)C(C)C(=O)N(C)C1=O` (stereo unspecified), the growth inhibition in test [1] is -33.6%; in test [2] it was 18.7%; in test [3], 0.9%; in test [4], -11.4%; in test [5], 0.1%; in test [6], 1.8%.

As to `[CH3][Sn]1([CH3])[O]CC(COc2cc(Cl)c(Cl)cc2Cl)[O]1` (stereo unspecified), the growth inhibition in test [1] was -22.4%; in test [2], 6.65%; in test [3] it was 2.95%; in test [4] it was 5.35%; in test [5], -10.1%; in test [6], 4.5%.

Regarding `CCC[CH2][Sn]([Br])([c]1ccccc1)[c]1ccccc1`, the growth inhibition in test [1] was 99% (active); in test [2], 99% (active); in test [3], 99.4% (active); in test [4], 99.1% (active); in test [5], 99% (active); in test [6] it was 98.9% (active).

Consider `O=C(O)C(Br)CBr` (stereo unspecified), for which the growth inhibition in test [1] was 4.7%; in test [2], 17.6%; in test [3] it was 27.2%; in test [4] it was -13.2%; in test [5], -1.55%; in test [6], 34.5%.

`Cc1c[nH]cn1.Cc1c[nH]cn1.Cc1c[nH]cn1.Cc1c[nH]cn1.Cc1c[nH]cn1.Cc1c[nH]cn1.N#CS.[Mn+2]`: the growth inhibition in test [1] was 6.1%; in test [2] it was 4.3%; in test [3] it was 4.35%; in test [4], -4.8%; in test [5], 4.1%; in test [6] it was 5.05%.

`COc1c2occc2c(CCl)c2ccc(=O)oc12`: the growth inhibition in test [1] is 26.6%; in test [2] it was 11.2%; in test [3] it was 14.3%; in test [4], 24.4%; in test [5], 5.8%; in test [6] it was 28.1%.

Take `COc1ccc2c(c1O)[C@@]13CCCC=C1[C@@H](C2)[N+](C)(C)CC3`: the growth inhibition in test [1] is 22.4%; in test [2] it was 13.7%; in test [3] it was -19.9%; in test [4] it was 15.8%; in test [5], -1.35%; in test [6], -29.6%.

For the compound `C[N+](C)=C(Cl)Cl`, the growth inhibition is 1.75% in test [1]; -30.1% in test [2]; -8.1% in test [3]; 4.15% in test [4]; -7.85% in test [5]; -12.9% in test [6].

For the compound `CCCC[N+]1(C)CCCC1c1cccnc1` (stereo unspecified), the growth inhibition was -15.5% in test [1]; -7.1% in test [2]; 5.3% in test [3]; -10.2% in test [4]; -10.8% in test [5]; -7.85% in test [6].

As to `OC1(C#[C][Hg][C]#CC2(O)CCCCC2)CCCCC1`, the growth inhibition in test [1] was 95.2% (active); in test [2] it was 89.5% (active); in test [3], 90.7% (active); in test [4] it was 97.3% (active); in test [5], 97.4% (active); in test [6] it was 95.4% (active).

In the case of `C[P+]1(C)CCCCC1`, the growth inhibition is 7.15% in test [1]; 12.8% in test [2]; 0.35% in test [3]; -2.7% in test [4]; -8.85% in test [5]; -17.1% in test [6].

In the case of `CCOP(=O)(OCC)/C(C#N)=C/c1ccc(C)o1`, the growth inhibition is -34.2% in test [1]; -13.3% in test [2]; -49.6% in test [3]; -7% in test [4]; -19.8% in test [5]; -41.6% in test [6].

As for `CCCC[C@H]1C(=O)O[C@H](C)[C@H](NC(=O)c2cccc(NC=O)c2O)C(=O)O[C@@H](C)[C@@H]1OC(=O)CC(C)C`, the growth inhibition in test [1] is 18.4%; in test [2], 12.5%; in test [3], 30.9%; in test [4], 16.4%; in test [5], 13.6%; in test [6] it was 44.2%.

Turning to `S=C(Nc1ccccc1)N1CC1`, the growth inhibition in test [1] is -7.85%; in test [2], -22.3%; in test [3], -19.9%; in test [4], -11.9%; in test [5] it was -6.15%; in test [6], -17.4%.

As to `COc1ccc(NC2=C(C)C(=O)C3=C(C2=O)[C@H](COC(N)=O)[C@]2(OC)[C@@H]4N[C@@H]4CN32)cc1`, the growth inhibition in test [1] was 81.7% (active); in test [2], 79.7% (active); in test [3], 74.8% (active); in test [4] it was 71.6% (active); in test [5], 69.4%; in test [6] it was 73.7% (active).

For the compound `c1cc[n+]2c(c1)-c1cccc[n+]1CC2`, the growth inhibition was 65.8% in test [1]; 11% in test [2]; 52.7% in test [3]; 26% in test [4]; 19.3% in test [5]; 53.1% in test [6].

Regarding `CC1(C)N=C(N)N=C(N)N1c1ccc(OCCOc2ccc(S(=O)(=O)F)cc2)cc1`, the growth inhibition is -11.1% in test [1]; -14.4% in test [2]; -2.05% in test [3]; -59.4% in test [4]; -10.7% in test [5]; -18.4% in test [6].

Consider `COc1ccc2nc3c4ccccc4scc-3c2c1`, for which the growth inhibition in test [1] was 99.4% (active); in test [2], 99.5% (active); in test [3], 99.5% (active); in test [4], 99.2% (active); in test [5] it was 99.2% (active); in test [6] it was 99.3% (active).

Consider `CCN(CC)CC#N`, for which the growth inhibition in test [1] was 3.8%; in test [2], -2.75%; in test [3], -6.4%; in test [4] it was -0.25%; in test [5], 3.45%; in test [6] it was -0.7%.

Values taken from PubChem BioAssay (NCI).
